PubChem BioAssay AID1445 (SRMLSC, 2008)
Screen size: about 220,000 compounds; about 910 (0.41%) were called active. The full list was thinned out, with actives kept by preference. Measured potencies and affinities stand elsewhere. Values without a mark were called inactive.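 The calls were made as follows: active = primary inhibition above the hit cutoff, then over 50% inhibition at one or more dose response concentrations (cut at about 23% in these data, passing the limit was not always enough); inconclusive = conflicting primary data, or primary hits not chosen for dose response; inactive = low primary inhibition, or under 50% at every dose.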

Biological target: Aminopeptidase N (Plasmodium falciparum (isolate 3D7)) (UniProt O96935)
Sequence (O96935 whole entry, looked up): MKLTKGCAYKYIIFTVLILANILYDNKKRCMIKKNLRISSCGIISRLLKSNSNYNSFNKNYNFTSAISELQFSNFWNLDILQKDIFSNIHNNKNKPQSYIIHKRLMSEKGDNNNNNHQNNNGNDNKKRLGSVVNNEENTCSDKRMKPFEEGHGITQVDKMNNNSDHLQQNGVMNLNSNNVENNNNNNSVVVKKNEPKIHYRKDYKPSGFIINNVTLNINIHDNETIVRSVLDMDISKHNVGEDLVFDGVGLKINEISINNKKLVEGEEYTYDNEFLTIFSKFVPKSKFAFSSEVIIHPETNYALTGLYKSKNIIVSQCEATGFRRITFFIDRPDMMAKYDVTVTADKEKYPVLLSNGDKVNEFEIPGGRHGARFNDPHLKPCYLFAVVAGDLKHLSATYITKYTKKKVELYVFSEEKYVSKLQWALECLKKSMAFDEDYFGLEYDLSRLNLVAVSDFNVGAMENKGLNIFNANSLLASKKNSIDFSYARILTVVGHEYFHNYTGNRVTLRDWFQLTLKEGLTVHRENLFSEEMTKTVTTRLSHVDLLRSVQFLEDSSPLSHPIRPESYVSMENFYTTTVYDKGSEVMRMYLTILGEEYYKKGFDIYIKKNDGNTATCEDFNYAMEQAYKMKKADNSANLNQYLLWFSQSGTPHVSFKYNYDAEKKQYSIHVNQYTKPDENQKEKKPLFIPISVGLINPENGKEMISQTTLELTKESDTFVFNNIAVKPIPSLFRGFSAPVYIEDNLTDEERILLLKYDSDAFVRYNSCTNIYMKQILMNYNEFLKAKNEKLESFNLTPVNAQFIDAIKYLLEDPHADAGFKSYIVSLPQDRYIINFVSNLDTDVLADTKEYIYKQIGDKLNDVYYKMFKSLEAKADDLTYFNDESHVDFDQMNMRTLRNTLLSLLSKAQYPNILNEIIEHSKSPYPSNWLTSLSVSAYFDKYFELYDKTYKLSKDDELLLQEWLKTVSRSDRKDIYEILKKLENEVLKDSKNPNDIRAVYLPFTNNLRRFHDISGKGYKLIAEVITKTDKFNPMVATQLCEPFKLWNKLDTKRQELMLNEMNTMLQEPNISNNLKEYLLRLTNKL
Assay: malaria alanyl aminopeptidase activity blockers – biochemical, fluorogenic H-Leu-NHMec substrate, 1536-well (AID 1445);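 also: plate controls were DMSO full reaction for no effect and no enzyme background for full effect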
Settings: recombinant M1AAP, H-Leu-NHMec fluorogenic kinetic assay; at 30 µM, active compounds read high unless noted

| Structure (SMILES) | inhibition |
| --- | --- |
| O=c1c2ccccc2nnn1Cc1ccccc1Cl | -2.79% |
| COc1ccc(-c2cc(C#N)nc(Oc3ccc(Cl)cc3)n2)cc1 | 6.45% |
| Cc1ccc(C)n1NC(=O)c1ccc(O)cc1 | 17% |
| O=C(CN1CCN(Cc2ccc(Cl)cc2)C1=O)NCCN1CCCC1 | 1.07% |
| Cc1nn(Cc2ccccc2)c(Cl)c1/C=C1\NC(=S)NC1=O | 4.75% |
| NC(N)=Nc1nc(-c2ccccc2)c2ccccc2n1 | 5.22% |
| COc1ccc([N+](=O)[O-])cc1N(CC(O)CN1CCCCC1)S(=O)(=O)c1ccc(C)cc1 (centres undefined) | 8.41% |
| N#Cc1c(N)sc(=S)c2c1CCCC2 | 9.2% |
| COc1ccc(-n2c(NC(=O)c3ccco3)c(C#N)c3nc4ccccc4nc32)cc1 | 3.92% |
| O=C(CC(C(=O)O)c1ccccc1)c1cccs1 (centres undefined) | 3.01% |
| CN1CCN(Cc2oc(CO)cc(=O)c2O)CC1 | -1.32% |
| Cc1onc(-c2ccccc2Cl)c1C(=O)Nc1ccc(-c2cn3cccnc3n2)cc1 | 3.1% |
| COc1cc(/C=N\NC(=O)c2sc(N)nc2C)cc(OC)c1OC | 8.26% |
| O=C(Nc1cccc(O)c1)c1ccccc1[N+](=O)[O-] | -3.03% |
| CCCOc1ccc(C(C)=O)cc1CSCCC#N | 11.4% |
| Cc1ccc(C(C(=O)NC2CCCCC2)N(C(=O)c2csnn2)C2CC2)o1 (centres undefined) | 9.01% |
| CC(/C=C/c1ccccc1)=N\NC(=O)c1cc(C)nc2ccccc12 | 7.74% |
| COc1cccc(NC(=S)N(CCc2ccc(OC)c(OC)c2)Cc2ccccn2)c1 | 4.47% |
| O=C1OC(/C(=C\Nc2ccc(F)cc2F)[N+](=O)[O-])c2ccccc21 (centres undefined) | 8.86% |
| CCSc1nnc(-c2cc3c(s2)-c2ccccc2CC3)o1 | 19.1% |
| COc1ccc(NC(C)=O)cc1S(=O)(=O)N1CCN(C/C=C/c2ccccc2)CC1 | 2.09% |
| Oc1c(Br)cc2oc3c(c2c1CNCc1ccccc1)CCCC3 | 33.9% (active) |
| CCN1C(=O)C2(C(C#N)=C(N)Oc3n[nH]c(-c4ccc(Cl)cc4)c32)c2ccccc21 (centres undefined) | -0.38% |
| CCOC(=O)c1cc2c(=O)[nH]ccc2nc1C(F)(F)F | 5.5% |

| Structure (SMILES) | inhibition |
| --- | --- |
| COc1cc(/C=N/n2cnnc2)ccc1OS(=O)(=O)c1ccccc1[N+](=O)[O-] | -1.85% |
| CS(=O)(=O)N1CCCC(C(=O)c2cccc(Cl)c2)C1 (centres undefined) | -1.4% |
| CCOC(=O)Cc1cc(=O)n2[nH]c(C(C)(C)C)cc2n1 | 4.13% |
| O=C(O)CSc1nnc(-c2ccccc2O)n1Cc1ccccc1 | 6.98% |
| CCOC(=O)NNS(=O)(=O)c1cc(Br)ccc1Br | -1.42% |
| OC(c1cccs1)c1nccc2ccccc12 (centres undefined) | -3.89% |
| COc1ccc2[nH]c(=O)c(CN(Cc3nnnn3Cc3ccco3)C3CCCCC3)cc2c1 | 16% |
| CCSC1=NSC2=NC(=O)/C(=C\c3coc4ccccc4c3=O)C(=N)N12 | 19.9% |
| CN(C)c1ccc(NC(=O)c2sc(SCC(=O)Nc3ccc(Br)cc3)nc2N)cc1 | 4.44% |
| CC(C)CCNC(=O)CN(Cc1ccc2c(c1)OCO2)C(=O)Cn1nnc(-c2cccs2)n1 | 24.4% (active) |
| CCn1c(C(=O)N2CCC(C(=O)NCc3ccc4c(c3)OCO4)CC2)cc2sccc21 | 31.3% (active) |
| COc1ccc(-c2[nH]ncc2/C=C(/C#N)C(=O)NC2CCCCC2)cc1 | 7.83% |
| Nc1cc(-c2cccc(F)c2)nn1S(=O)(=O)c1cccc2nsnc12 | 6.59% |
| COC(=O)c1ccc(COc2ccccc2/C=N/NS(=O)(=O)c2ccccc2)cc1 | 3.52% |
| COc1ccc(/C=N/NC(=O)CSCC(=O)Nc2ccccc2)cc1 | 0.01% |
| CN(C)c1nc(-c2ccc([N+](=O)[O-])cc2)cs1 | 4.18% |
| O=C(/C=C/c1cccs1)NC(=S)Nc1ccccc1 | 22% |
| COc1cccc(CNC(=O)C2CCN(S(=O)(=O)c3cccs3)CC2)c1 | 10.2% |
| CN(Cc1c(F)cccc1Cl)c1ccc(S(=O)(=O)N2CCOCC2)cn1 | -2.07% |
| CC(=O)Nc1ccc(S(=O)(=O)N2CCN(CC(O)COc3ccc4ccccc4c3)CC2)cc1 (centres undefined) | 8.01% |
| Cc1nnc(SCC(=O)NCCN2C(=O)CSC2=O)s1 | 2.17% |
| CCCn1c(OC)nc2c1c(=O)n(C)c(=O)n2C | 1.88% |
| O=C(Oc1ccccc1N1C(=O)C2CCCCC2C1=O)c1ccccc1F (centres undefined) | 4.73% |
| CC12CCC(=O)N1c1ccccc1C(=O)N2c1ccccc1 (centres undefined) | 5.47% |

| Structure (SMILES) | inhibition |
| --- | --- |
| CC(=O)Nc1nc2n(n1)C(c1ccccc1)C=C(c1ccccc1)N2 (centres undefined) | 21.9% |
| CCn1c(CNC(=O)c2cccs2)nnc1SCC(=O)Nc1ccc(Cl)cc1 | 4.83% |
| CCc1ccc(NC(=O)CSCCO)cc1 | -0.74% |
| O=C(Nc1ccc(Br)cc1)c1cccn1-c1ncc(C(F)(F)F)cc1Cl | -0.41% |
| Cc1cccc(C)c1OCC(=O)Nc1cccc(-c2nnc(-c3ccccc3)o2)c1 | 1.97% |
| CC1=C(C(=O)Nc2ccccn2)C(c2cn(C)nc2C)C2=C(CCCC2=O)N1 (centres undefined) | 9.42% |
| CCCCCOc1ccccc1C(=O)NCCC(=O)O | 0.09% |
| CCOc1ccccc1C1C(C(=O)OC)=C(N)OC2=C1C(=O)CCC2 (centres undefined) | 3.31% |
| O=C(O)c1cccc(N2C(=O)c3ccc4c5c(ccc(c35)C2=O)C(=O)N(c2cccc(C(=O)O)c2)C4=O)c1 | 11.6% |
| CCCNS(=O)(=O)c1ccc(OCC(=O)NCCC2=CCCCC2)cc1 | 7.1% |
| O=C(NN1C(=O)/C(=C/C=C/c2ccco2)SC1=S)c1ccncc1 | 17.5% |
| Cc1nc(NCc2ccccc2)sc1C(=O)Nc1ccccc1 | -1.78% |
| CCOC(=O)c1c(-c2ccc(C)o2)csc1NC(=O)CSc1ncn[nH]1 | 0.41% |
| Nc1nonc1-c1nc2ccccc2n1CC(=O)O | 11.2% |
| O=C(Nc1nc2ccccc2[nH]1)C1CC(=O)N(c2ccc3c(c2)OCCO3)C1 (centres undefined) | -0.34% |
| CC(C)C(=O)NCCc1nc2ccccc2n1CCCOc1ccc(Cl)cc1 | 10.4% |
| COc1cc(/C=C2\SC(c3ccc(C)cc3)=NC2=O)cc(OC)c1OC | -0.48% |
| Cc1cc(C)nc(N2CCC(C(=O)NCCc3ccc(F)cc3)CC2)n1 | 3.16% |
| Cc1nc2ccc(Cl)cc2c(-c2ccccc2Cl)c1CC(=O)O | -0.5% |
| Cc1ccc(-c2nc3cc(N)ccc3o2)cc1 | 6.2% |
| N#CCCN(CCC#N)C(=O)c1ccc(Cl)cc1 | 0.66% |
| COC(=O)CC[C@@H](C(=O)O)N1C(=O)c2ccccc2C1=O | 1.27% |
| COc1ccccc1CNC(=O)C1CCCN(S(=O)(=O)c2cnc[nH]2)C1 (centres undefined) | 23.9% (active) |
| COC(=O)c1cn(NC(=O)Cc2ccccc2OC)c(=O)c2ccccc12 | 3.77% |

| Structure (SMILES) | inhibition |
| --- | --- |
| COC(=O)c1ccc(-c2ccc(/C=N/N3C(=O)C4C5C=CC(C6CC56)C4C3=O)o2)cc1 (centres undefined) | 4.36% |
| CC(C)C[C@H](NC(=O)c1nc[nH]c1C(=O)N[C@@H](CC(C)C)C(=O)OC(C)(C)C)C(=O)OC(C)(C)C | -5.44% |
| CC(=O)c1ccc(NC(=S)NC(NC(=O)c2ccco2)C(Cl)(Cl)Cl)cc1 (centres undefined) | 11.3% |
| COc1cccc(/C=N/Nc2ncnc3scc(-c4ccccc4)c23)c1O | 2.95% |
| CCOC(=O)c1cc(C(=O)c2ccccc2O)cn2c(=O)c3c(C)c(C)sc3nc12 | 13.9% |
| Cc1ccc(C(=O)Nc2nc(=O)n(C(=O)C3CC3)s2)cc1 | 4.6% |
| CC1(NC(=S)NCCO)CCS(=O)(=O)C1 (centres undefined) | 6.94% |
| CSc1ccc(C2C(C#N)=C(N)Oc3c2ccc(=O)c2c(C)oc(C)c32)cc1 (centres undefined) | 23.3% (active) |
| CCC(C)(C)n1nnnc1C(c1ccc2ncccc2c1)N1CCN(c2ccc(O)cc2)CC1 (centres undefined) | 4.2% |
| Cc1ccc(-c2cc3ncc(C#N)c(N)n3n2)cc1 | 6.77% |
| Cc1ccc(C(=O)N2CCCC(c3ccc(Cl)cc3)=N2)cc1 | -2.39% |
| COCCNC(=O)c1cc2cc(Br)cc(Br)c2oc1=O | 2.6% |
| CC1(C)CC(=O)C2=C(C1)c1c(ccc3ccccc13)NC2c1ccco1 (centres undefined) | 0.07% |
| Clc1ccc(N2N=C(c3cccs3)CC2c2ccco2)cc1 (centres undefined) | 4.39% |
| COc1cc(O)c(C(CCN2CCCC(C)C2)c2ccc(N(C)C)cc2)c(OC)c1 (centres undefined) | 12.5% |
| CCCOc1ccc(C2c3c(oc4ccccc4c3=O)C(=O)N2CCCN2CCOCC2)cc1 (centres undefined) | 4.5% |
| O=C(COc1ccccc1/C=C1/NC(=O)NC1=O)Nc1ccccc1 | 16.8% |
| Cc1cccc(NC(=O)N2CCCC2C(=O)Nc2ccccc2)c1 (centres undefined) | 13.2% |
| CC1(C)Nc2ccccc2C(=O)N1NS(=O)(=O)c1ccccc1 | 2.35% |
| Cn1c(=O)c2c(nc(SCCN3CCOCC3)n2Cc2ccccc2)n(C)c1=O | 7.6% |
| O=C1c2oc3ccc(F)cc3c(=O)c2C(c2cccc(O)c2)N1CCCN1CCOCC1 (centres undefined) | -3% |
| O=C(CN1CCC(NC(=O)c2ccccc2Cl)CC1)NCc1ccco1 | 12.1% |
